Laboratory results taken from PubChem BioAssay (NCI).
This is part of a sample that, as a whole, favours compounds with a hit. Of some 83,000 tested, about 20% had one in any assay.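 Note: values are percent growth. 100 is the growth of untreated cells, values between 100 and 0 indicate rising inhibition; between -100 and 0 indicates cell death.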 Values without a mark were called inactive. The source made the active and inactive calls. How the source made its calls: active means growth percent below 10; inactive means the rest.

Tested on: MDA-MB-468 breast
Assay: NCI-60 one-dose screen, 48 h (100 = growth as untreated, 0 = no growth, -100 = all killed)
Conditions: 10 µM unless noted

Row | SMILES | growth
1 | COc1ccc(C2CC(c3cc(OC)c(OC)c(OC)c3)=NN2)cc1 (centres undefined) | 66.6%
2 | Cc1cccc(N=NC(=S)NNc2cccc(C)c2)c1 | 116%
3 | NC(=O)NCCO | 102%
4 | COc1ccc(-c2nc(-c3nc4cc(C)c(C)cc4[nH]3)cc3c2[nH]c2ccccc23)cc1 | -27.7% (active)
5 | CCN(C(=O)N1CCN(c2cc3c(cc2F)c(=O)c(C(=O)O)cn3C2CC2)CC1)c1nc(-c2ccc(C)cc2)cs1 | -0.725% (active)
6 | O=C(/C=C/c1ccc([N+](=O)[O-])cc1)c1ccccc1 | 110%
7 | Cc1c2c[n+](C(C)C)ccc2c(C)c2c1[nH]c1ccccc12 | -37% (active)
8 | O=C(COc1cc(O)c2c(=O)cc(-c3ccccc3)oc2c1)Nc1ccccc1C(F)(F)F | 67.6%
9 | COC(=O)C1=NNC(=S)N(c2cc(C)[nH]n2)C(=O)C1 | 108%
10 | COc1ccc(Nc2nn3c(SCC(=O)c4ccc(C)cc4)nnc3s2)cc1 | 87.1%
11 | CNC(=O)c1cc(-c2ccc(NC(=O)Nc3ccc(N4CCOCC4)c(C(F)(F)F)c3)cc2)nc2cccnc12 | 29%
12 | Cc1nc2ccc(-n3ncc(C(=O)c4cc5ccccc5[nH]4)c3N)cc2[nH]1 | 68.2%
13 | COc1ccc(/C=C/C(=O)c2ccc([N+](=O)[O-])cc2)cc1 | 94.4%
14 | CC(CNc1nc(Nc2ccc(Cl)c(Cl)c2)nc(C(Cl)(Cl)Cl)n1)N(C)C (centres undefined) | -43.3% (active)
15 | Nc1ccc(-c2nc3cc(Oc4ccc(Oc5ccc6[nH]c(-c7ccc(N)cc7)nc6c5)cc4)ccc3[nH]2)cc1 | 90.3%
16 | CCCCCc1c(C)[nH]c(/C=C2\N=C(c3ccc[nH]3)C=C2OCc2ccccc2)c1C | -51.6% [100 µM] (active)
17 | COc1cc(/C=C2\C(=O)N(c3c(Cl)cccc3Cl)c3ccccc32)cc(OC)c1OCCCCCCn1c2ccccc2c(=O)c2ccccc21 | 108%
18 | CCOC(=O)CNS(=O)(=O)CC(=O)c1ccccc1 | 54.1%
19 | N#Cc1c(N)nc2c(C#N)c(NC(=O)c3ccccc3)nn2c1-c1ccccc1 | 94.1%
20 | COCCn1cc(-c2csc(-c3cn(C)c4ccc(F)cc34)n2)c2cccnc21 | 21.3%
21 | COc1ccc(-c2c(C)nn3c(NCCN4CCOCC4)cc(C)nc23)cc1OC | 96.3%

Row | SMILES | growth
22 | COc1ccc(Cc2nnc(Nc3nc4ccccc4s3)s2)cc1 | 92.6%
23 | O=c1c2cc(-c3ccc(F)cc3F)ccc2n(O)c(=O)n1-c1cccc(C(F)(F)F)c1 | -0.858% (active)
24 | O=c1[nH]c(=O)n(C2CC(O)C(CO)O2)cc1CO (centres undefined) | 101%
25 | O=C(Nc1cccc(-n2ccc3c(NC(=O)c4ccccc4)nccc32)c1)c1ccc(N2CCOCC2)c(C(F)(F)F)c1 | -2.66% (active)
26 | O=C(Nc1nc2ccc(C(=O)N3CCN(c4ccc(Cl)c(Cl)c4)CC3)cc2s1)c1ccc(NCCc2ccccc2)c([N+](=O)[O-])c1 | 88.6%
27 | COc1cc2c(cc1-c1c(C)noc1C)ncc1nc(C3CCCCC3)n([C@H](C)COC(F)F)c12 | 38.5%
28 | CCSCC1CC(O)(c2ccccc2)C(c2ccccc2)C(c2ccc(F)cc2)O1 (centres undefined) | -18% (active)
29 | O=C(/C=C\c1ccc(O)cc1)c1ccccc1 | 97.4%
30 | N=C(N)c1ccc(-c2ccc(-c3ccc(Cl)c(Cl)c3)o2)cc1 | -70.3% (active)
31 | CCCNC(=O)Oc1ccc(/C(=C(/C)Cc2ccc(OC)cc2)c2ccc(OCCN3CCCC3)cc2)cc1 | 69%
32 | O=[N+]([O-])c1cccc(N=Cc2ccc3c(c2)OCO3)c1 | 103%
33 | COc1ccc(-c2nn(-c3cccc(Cl)c3)cc2/C=C2\NC(=S)N(c3ccc(Cl)cc3)C2=O)cc1 | -56.7% (active)
34 | C=CC(COC(c1ccccc1)(c1ccccc1)c1ccccc1)N(CC)CC (centres undefined) | 14.5%
35 | NC(N)=N/N=C/c1ccc(-c2ccc(-c3cc(Cl)cc(Cl)c3)s2)cc1 | -47.1% (active)
36 | COc1ccc(-c2ccc(-c3ccc(C(=N)N)c(F)c3)s2)cc1 | -78.7% (active)
37 | CCN1CCN(c2ccc(Nc3ncnc4c3nnn4CCc3cc(OC)cc(OC)c3)cc2)CC1 | 76.1%
38 | C=C[C@@H]1C[C@@H]2Cc3cc(Cl)ccc3N1O2 | 95.1%
39 | COc1cc(NC(=O)c2cc3ccccc3nc2Nc2ccc(F)cc2)cc(OC)c1OC | -0.996% (active)
40 | CC(=O)OCC(=O)O[C@@H]1C[C@]2(C(C)C)O[C@@]1(C)[C@@H]1CC[C@@H](C)[C@H]1[C@@H]2OC(=O)/C=C/c1ccccc1 | 83.7%
41 | O=C1c2cc3c(cc2-c2c1c1cc(Cl)c(Cl)cc1c(=O)n2C[C@H](O)CO)OCO3 | -54.1% (active)
42 | Brc1ccc(-c2cnc3nonc3n2)cc1 | 50.1%

Row | SMILES | growth
43 | C[C@@H](N)c1ccc(C(=O)Nc2ccnc3[nH]ccc23)cc1 | 49.2%
44 | Clc1ccccc1C(c1ccccc1)(c1ccccc1)n1ccnc1 | 2.94% (active)
45 | COc1cnc2c(c1)C(=O)c1c-2n(CCCN2CCCC2)c(=O)c2cc([N+](=O)[O-])ccc12 | -41.1% (active)
46 | COc1ccc(NC(=O)[C@@H]2C[C@H]2c2ccccc2)c(C(N)=O)c1 | 101%
47 | CCN1C(=O)/C(=C/N2N=C(c3ccc(Cl)cc3)CC2c2ccc(OC)cc2)SC1=S (centres undefined) | 93.3%
48 | Brc1ccc(-c2cc(-c3ccc4c(c3)OC=CO4)n[nH]2)s1 | -13.5% (active)
49 | C#CCn1c2c(c3ccccc31)C[C@]1(C)[C@H]3CC[C@@H]4[C@@H]5C(=CCC[C@H]5C(=C)C)CC[C@@]4(C)[C@]3(C)CC[C@H]1C2(C)C | 117%
50 | CCOC(=O)c1c(/N=C2\SC(=O)/C(=C\C(=O)OC)N2NC)sc2c1CCN(C(=O)OCC)C2 | 100%
51 | O=C1Nc2ccccc2/C1=C/c1cn(C(=O)c2ccc(Cl)cc2)c2ccccc12 | 97.6%
52 | N/C(=N\C(N)=N\c1nc2ccccc2s1)c1ccc(Cl)cc1 | 94.6%
53 | CCn1cc(C(=O)N/N=C/c2ccc(Br)cc2)c(=O)c2cc(F)c(N3CCNC(C)C3)c(F)c21 (centres undefined) | 82.5%
54 | O=c1nc2c(-c3nc4ccccc4s3)n[nH]n2c2sc3c(c12)CCCC3 | 120%
55 | O=C1NC(=O)C2(CCc3ccccc32)N1 (centres undefined) | 106%
56 | C=C(NC(=O)C(=C)NC(=O)c1csc(C2=NC3c4csc(n4)C4NC(=O)c5csc(n5)C(C(C)(O)C(C)O)NC(=O)C5CSC(=N5)C(=CC)NC(=O)C(C(C)O)NC(=O)c5csc(n5)C3(CC2)NC(=O)C(C)NC(=O)C(=C)NC(=O)C(C)NC(=O)C(C(C)CC)NC2C=Cc3c(C(C)O)cc(nc3C2O)C(=O)OC4C)n1)C(N)=O (centres undefined) | -55.6% (active)
57 | CC(/C=N/NC(=O)c1cc(-c2ccco2)[nH]n1)=C\c1ccccc1 | 117%
58 | O=C(CCCCNC(=O)c1nc(-c2ccccc2)n(-c2ccccc2)n1)NO | 55.4%
59 | C/C(=C(/C)C1CC1CCNC1CCC(NC(=O)OC(C)(C)C)CC1)c1ccccc1 (centres undefined) | 35.3%
60 | ON1CCCC1 | 108%
61 | Cc1ccc(Nc2nc(NCCO)c3ccccc3n2)cc1C | 32.9%
62 | O=C(NC1CCCCC1)c1ccc(Nc2ncnc3c2cnn3-c2ccccc2)cc1 | 76.1%
63 | Cn1c2ccccc2c2nnc(NCCCCO)nc21 | 95.8%

Row | SMILES | growth
64 | Cc1ccc(/C=C(\C#N)n2nc3cccc(F)c3n2)cc1 | 85.2%
65 | CCN1C(=O)N(CC)C2SC(N/N=C/c3ccccc3)=NC21 (centres undefined) | 34.4%
66 | COc1ccc(-c2nc3sccn3c2/C=C/C(=O)c2c[nH]c3ccccc23)cc1 | 62.6%
67 | COc1cc(/C=C(\C#N)C(=O)c2ccccc2)ccc1OCc1ccccc1 | 96.4%
68 | CCN1CCN(Cc2ccc(NC(=O)Nc3nc(-c4cc(OC)c(OC)c(OC)c4)cs3)cc2C(F)(F)F)CC1 | -0.339% (active)
69 | S=c1sc2ccccc2n1CN1CCCCC1 | 108%
70 | CCOC(=O)c1c(C)nc2c(c1N)CC(=O)N2CCc1ccccc1 | 44%
71 | CC(C(=O)O)N1C(N)=NNC1c1ccccc1O (centres undefined) | 104%
72 | CC1CCC(C(C)C)C(NN)C1 (centres undefined) | 110%
73 | O=C(CSc1ncc(-c2ccccc2)n1-c1ccccc1)Nc1ccc(-c2nc3ccccc3s2)cc1 | 15.4%
74 | CC(=O)Oc1ccccc1C(=O)Nc1cc(C(C)C)ccc1C | -5.42% (active)
75 | Cc1cccc(NC(=O)Nc2ccc(-n3cnc4cc(-c5ccc(O)cc5)ccc43)cc2)c1 | 38.4%
76 | COc1cc(CSc2nc3ccc(C)cc3c(=O)n2Cc2ccccc2)cc(OC)c1OC | -25.1% (active)
77 | NS(=O)(=O)c1nnc(/N=C/c2c(O)[nH]c3ccccc23)s1 | 109%
78 | COc1ccc(CCN2CCCn3c2nc2ccccc2c3=O)cc1 | -14% (active)
79 | CNC(=O)c1cc(Oc2ccc(NC(=O)Nc3ccc(Cl)c(OC(C)C)c3)c(F)c2)ccn1 | 11.8%
80 | Cc1c2c(nn1C(=O)c1nn(-c3ccc(Cl)cc3)cc1O)-c1ccccc1CC2 | 13.9%
81 | COc1cc(/C=C/C(=O)c2c(C)nc3ccccc3c2/C=C/c2ccccc2)cc(OC)c1OC | 7.7% (active)
82 | C#C[C@]1(O)CC[C@H]2[C@@H]3CC=C4c5sc(NCc6ccccc6)nc5CC[C@]4(C)[C@H]3CC[C@@]21C | 45.4%
83 | CCCC1CCCCN1C(=O)OCC(C)C (centres undefined) | 97.4%
84 | COc1cc(/C=C2\C(=O)Nc3ccccc32)ccc1OCc1ccc(Cl)cc1 | 102%
